“And” between values parts separate entries of the source, which are not always exact repeats. Identical values can stand only once. Records with an inconclusive call do not appear. The source made the active and inactive calls. Unless noted, calls follow the shape of the dose curve; as a rule, active = well fitted curve in the direction sought with a large enough effect; inconclusive = small, poorly fitted or top-dose-only effect, or another doubt; inactive = no such curve, though single readings can be large; an effect the other way counts as inactive or inconclusive.
What was measured:
[1] = target: Cellular tumor antigen p53 (Homo sapiens) (UniProt P04637); test: Primary qHTS for small molecule compounds that upregulate eGFP-tagged delta133p53alpha (in N-terminal) cells. (AID 2060322); conditions: NCI-H358 eGFP-delta133p53alpha fluorescence, 24 h; activation: stronger effect = higher value;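 also: 0% = DMSO vehicle and 100% = reference activator; nearly all actives have a fitted effect of over 75% in size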
Cellular tumor antigen p53 (Homo sapiens), sequence (P04637 whole entry, looked up): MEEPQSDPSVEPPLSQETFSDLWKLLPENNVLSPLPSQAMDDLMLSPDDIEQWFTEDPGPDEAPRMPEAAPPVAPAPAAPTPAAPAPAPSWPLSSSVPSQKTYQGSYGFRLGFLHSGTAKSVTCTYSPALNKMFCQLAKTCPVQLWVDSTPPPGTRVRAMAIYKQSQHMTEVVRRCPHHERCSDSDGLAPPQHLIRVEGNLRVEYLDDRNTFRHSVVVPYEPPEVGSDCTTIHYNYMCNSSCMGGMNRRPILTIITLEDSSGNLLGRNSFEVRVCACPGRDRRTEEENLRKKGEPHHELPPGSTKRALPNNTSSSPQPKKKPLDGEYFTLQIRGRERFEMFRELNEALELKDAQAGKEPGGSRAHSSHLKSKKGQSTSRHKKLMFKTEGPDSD
Method in brief: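 NCI-H358 cells pre-induced 24 h with 10 ng/ml doxycycline to express N-terminal eGFP-delta133p53alpha, then dosed 24 h at 37C without doxycycline; fixed, Hoechst-stained, GFP intensity by laser scanning cytometry, normalized to DMSO (0%) and 57.5 uM 5-azacytidine (100%).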

[2] = target: Cellular tumor antigen p53 (Homo sapiens) (UniProt P04637); test: Primary qHTS for small molecule compounds that upregulate eGFP-tagged delta133p53alpha (in C-terminal) cells. (AID 2060324); conditions: NCI-H358 delta133p53alpha-eGFP (C-terminal tag), GFP fluorescence imaging, 24 h; series mostly up to 57.5 µM;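 also: 0% = DMSO wells and 100% = 57.5 µM 5-azacytidine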
Method in brief: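 NCI-H358 cells pre-induced 24 h with 100 ng/ml doxycycline to express delta133p53alpha-eGFP, then dosed in doxycycline-free medium for 24 h at 37C. Fixed, Hoechst-stained; GFP intensity by laser scanning cytometry, normalized to DMSO wells.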

[3] = target: Aldehyde dehydrogenase, mitochondrial (Homo sapiens) (UniProt P05091); test: qHTS for Inhibitors of the Aldehyde Dehydrogenase Family (ALDH2) Validation screens (AID 2061302; active = well fitted inhibition curve with a large enough effect; title and protocol of this record describe different tests;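 also: plate controls were DMSO vehicle for no effect and maximal DPI positive control response for full effect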); conditions: ALDH inhibition qHTS; series mostly up to 42.6 µM
[4] = target: Retinaldehyde dehydrogenase 3 (Homo sapiens) (UniProt P47895); test: qHTS for Inhibitors of the Aldehyde Dehydrogenase Family (ALDH1A3) Validation screen (AID 2061312); conditions: ALDH1A3 enzyme inhibition qHTS validation, fluorescence; series mostly up to 84.7 µM; also: % is scaled to controls: 0 for no effect and ±100 for the full control effect; nearly all actives have a fitted effect of over 45% in size

Cc1cccc(C)c1OCC(C)N (stereo unspecified)
inactive: activation [1] 8.37% and -22.7% | Potency [2] | Potency [3] | Potency [4]

CCN(CC)CCNC(=O)c1ccc(NC(C)=O)cc1
inactive: activation [1] 18.6% and -9.2% | Potency [2] | Potency [3] | Potency [4]

CCOC(=O)C1=C[C@]2(CC)CCCN3CCc4c(n1c1ccccc41)[C@@H]32
inactive: activation [1] 20.9% and -18.2% | Potency [2] | Potency [3] | Potency [4]

CC(N)C(=O)OC(C)(C)Cc1ccc(Cl)cc1 (stereo unspecified)
inactive: activation [1] 19.8% and -28.1% | Potency [2] | Potency [3] | Potency [4]

Fc1ccc(C(OCCCc2cnc[nH]2)c2ccc(F)cc2)cc1
inactive: activation [1] -45.7% | Potency [2] | Potency [3] | Potency [4]

CC(C)Cc1ccc([C@H](C)C(=O)O)cc1
inactive: activation [1] -12.1% | Potency [2] | Potency [3] | Potency [4]

C[C@]12CC[C@@H]3c4ccc(O)cc4CC[C@H]3[C@@H]1CCC2=O
inactive: activation [1] 11.7% | Potency [2] | Potency [3] | Potency [4]

Cc1ccccc1C(OCCN(C)C)c1ccccc1 (stereo unspecified)
inactive: activation [1] 0.562% and -27.9% | Potency [2] | Potency [3] | Potency [4]

CC(=O)c1ccc2c(c1)N(CCCN(C)C)c1ccccc1S2
inactive: activation [1] 3.95% and -33.1% | Potency [2] | Potency [3] | Potency [4]

O=c1[nH]c2cc(C(F)(F)F)ccc2n1-c1cc(C(F)(F)F)ccc1O
inactive: activation [1] -56.6% | Potency [2] | Potency [3] | Potency [4]

C[N+](C)(C)CCCCCCCCCC[N+](C)(C)C
inactive: activation [1] -20.9% and 13% | Potency [2] | Potency [3] | Potency [4]

Cc1nc2ccccn2c(=O)c1CCN1CCC(C(=O)c2ccc(F)cc2)CC1
inactive: activation [1] 0.565% and -12% | Potency [2] | Potency [3] | Potency [4]

CC1(C)C(=O)N(CCN2CCC(C(=O)c3ccc(F)cc3)CC2)c2ccccc21
inactive: activation [1] -67.7% and -2.62% | Potency [2] | Potency [3] | Potency [4]

C=CCc1ccccc1OCC(O)CNC(C)C (stereo unspecified)
inactive: activation [1] 2.82% and -28% | Potency [2] | Potency [3] | Potency [4]

CCn1nc(C(=O)O)c(=O)c2cc3c(cc21)OCO3
inactive: activation [1] -7.53% and -29.2% | Potency [2] | Potency [3] | Potency [4]

O=S(=O)(c1cccc2c(Cl)cccc12)N1CCCNCC1
inactive: activation [1] -18.2% | Potency [2] | Potency [3] | Potency [4]

O=c1[nH]ccc2c(O)cccc12
inactive: activation [1] -33.7% | Potency [2] | Potency [3] | Potency [4]

O=C(O)c1cc2cc(F)ccc2[nH]1
inactive: activation [1] -70.8% | Potency [2] | Potency [3] | Potency [4]

c1cnc2c(c1)ccc1cccnc12
inactive: activation [1] -78.4% | Potency [2] | Potency [3] | Potency [4]

FC(F)(F)c1ccccc1-n1ccnc1
inactive: activation [1] 8.47% and -16.2% | Potency [2] | Potency [3] | Potency [4]

O=C(O)CNC(=O)C(CS)Cc1ccccc1 (stereo unspecified)
inactive: activation [1] -14.4% | Potency [2] | Potency [3] | Potency [4]

C[C@]12CCC(=O)C=C1CC[C@@H]1[C@@H]2CC[C@@]2(C)[C@H]1CC[C@]2(O)C(=O)CO
inactive: activation [1] 12.6% and 23.7% | Potency [2] | Potency [3] | Potency [4]

Nc1nc2[nH]c(=O)cnc2c(=O)[nH]1
inactive: activation [1] -25.1% | Potency [2] | Potency [3] | Potency [4]

NOCC(=O)O
inactive: activation [1] -16.6% | Potency [2] | Potency [3] | Potency [4]

CN1C2CCC1CC(OC(=O)c1c[nH]c3ccccc13)C2 (stereo unspecified)
inactive: activation [1] -37.1% | Potency [2] | Potency [3] | Potency [4]

CN(C)CCC=C1c2ccccc2CCc2ccccc21
inactive: activation [1] -12.6% and -30.9% | Potency [2] | Potency [3] | Potency [4]

O=P(O)(O)C(Cl)(Cl)P(=O)(O)O
inactive: activation [1] -11.2% | Potency [2] | Potency [3] | Potency [4]

COc1ccc(CCN(C)CCCC(C#N)(c2cc(OC)c(OC)c(OC)c2)C(C)C)cc1OC (stereo unspecified)
inactive: activation [1] -8.73% | Potency [2] | Potency [3] | Potency [4]

N=c1nc(N2CCCCC2)cc(N)n1O
inactive: activation [1] -6.36% and -9.21% and -2.97% | Potency [2] | Potency [3] | Potency [4]
